PubChem BioAssay (NCI)
Several values for one entry are separate records, joined by “and”; a condition that tells them apart may be missing. Identical values can stand only once. About 83,000 compounds went through this panel and 20% of them were active in at least one assay; those are over-represented in the sample as a whole.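 Compound tested at a single concentration for 48 hours in 96-well plates; a percent growth value below 10 was scored as active.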 Values without a mark were called inactive. Activity calls are given as the source filed them.

Tested on: MDA-MB-468 breast
Assay: NCI-60 one-dose screen, 48 h (100 = growth as untreated, 0 = no growth, -100 = all killed)
Conditions: 10 µM unless noted

Row | Structure (SMILES) | growth
1 | O=C1c2ccccc2C(=O)N1N1CC1c1ccccc1 (stereo not given) | 104%
2 | CNC(=O)Oc1cc(C(C)C)ccc1Sc1ccc(C(C)C)cc1OC(=O)NC | 56.5%
3 | CCCC(C)SP(=S)(SC(C)CCC)SC(C)CCC (stereo not given) | -25.4% (active)
4 | Nc1nc(=S)nc(N)[nH]1 | 99.3%
5 | CC(C)(C)NCC(O)c1ccccc1Cl (stereo not given) | -12.6% (active)
6 | O=C(Nc1ccc([As]=[As]c2ccc(NC(=O)c3ccccc3)cc2)cc1)c1ccccc1 (stereo not given) | -74.8% (active)
7 | Clc1cccc(Cl)c1Cl | 107%
8 | O=C(Cc1ccccc1)c1ccccc1 | 106%
9 | CCOc1cc(/C=N\Nc2nnc(C)n2N)c(C)cc1N(CCCl)CCCl | -21.1% (active)
10 | COc1cc(OC)c(S(=O)(=O)N(CCCl)CCCl)cc1C(=O)/C=C/c1ccc(Cl)cc1 | 47.6%
11 | C1CCC([PH+](C2CCCCC2)C2CCCCC2[PH+](C2CCCCC2)C2CCCCC2)CC1.[Au].[CH-]1CCCCC1CC1CCCC[N-]1 (stereo not given) | -61.8% (active)
12 | Cn1cc(-c2csc(-c3cn(CCCCN4CCCCC4)c4ccccc34)n2)c2cccnc21 | -26.9% (active)
13 | CC1=C(CN(O)C(N)=O)C2=C(C)C3(CC3)[C@@](C)(O)C(=O)C2=C1 | -69.1% (active)
14 | O=C(O)C(F)F | 91.4%
15 | Oc1c(O)c(Cl)c(Cl)c(Cl)c1Cl | 74.2%
16 | C/C(=C\c1cc(C(F)(F)F)n(-c2ccc(N)cc2)n1)[C@@H]1C[C@@H]2O[C@]2(C)CCC[C@H](C)[C@H](O)[C@@H](C)C(=O)C(C)(C)[C@@H](O)CC(=O)O1 | -16.6% (active)
17 | COc1cc2c(c(OC)c1OC)-c1ccc(O)c(=O)cc1[C@@H](NC(C)=O)CC2 | 62.8%
18 | O=C(O)c1ccc([S-])cc1.[Au+].c1ccc(CN2[CH-]N(Cc3ccccc3)C(c3ccccc3)=C2c2ccccc2)cc1 | -63.2% (active)
19 | CN1C2CCC1[C@@H](COC(=O)c1ccccc1)[C@@H](O)C2 (stereo not given in full) | 86.1%
20 | NC(N)=N/N=C\c1c[nH]c2ccc(Br)cc12 | -6.01% (active)

Row | Structure (SMILES) | growth
21 | CN1CCCCC1C(C)(O)c1ccccc1 (stereo not given) | 102%
22 | NS(=O)(=O)c1nc[nH]c1[N+](=O)[O-] | 103%
23 | C[C@]12CC[C@H]3[C@@H](C[C@@H]4SC(Nc5ccccc5)=N[C@@]45CC(O)CC[C@]35C)[C@@H]1CCC2O (stereo not given in full) | -1% (active)
24 | COc1ccccc1N1CCN(CCc2c[nH]c3cc4c(cc23)OCO4)CC1 | 90%
25 | CC12CCC(=O)C=C1CCC1C2CCC2(C)C(C(=O)COC(=O)Cc3ccc(N(CCCl)CCCl)cc3)CCC12 (stereo not given) | 64.1%
26 | O=[N+]([O-])c1ccc([Se]C2CCCCC2Cl)c([N+](=O)[O-])c1 (stereo not given) | 90.5%
27 | Cn1cc(-c2csc(-c3cn(CCCCN4CCCCC4)c4ccc(F)cc34)n2)c2cccnc21 | 93.3%
28 | O=C(O)C(O)c1ccc(Cl)cc1 (stereo not given) | 84.9% and 112%
29 | N#CC1(C#N)C(c2ccc(N(CCCl)CCCl)cc2)OC23CCCCC2C1(C#N)C(=N)O3 (stereo not given) | 56.5%
30 | COc1cc(C2(C#N)CCN(C)CC2)cc(OC)c1OC | 108%
31 | CO[C@@H](c1ccccc1Cl)[C@H](C)OC(N)=O | 91.6%
32 | ClCCN(CCCl)c1ccc(/C=N/Nc2ncnc3nc[nH]c23)cc1 | 49.8%
33 | CCC(C)[C@H]1C(=O)O[C@H](C(C)C)C(=O)N(C)[C@@H](C(C)C)C(=O)O[C@H](C(C)C)C(=O)N(C)[C@@H](C(C)C)C(=O)O[C@H](C(C)C)C(=O)N1C (stereo not given in full) | -0.302% (active)
34 | C=C1C(=O)OC2CC3(C)OC3C3OC3C3=CC(OC3=O)C12 (stereo not given) | 32.8% and 65.2%
35 | C[C@]12CC[C@H](O)C[C@@H]1CC[C@@H]1[C@@H]2CC[C@]2(C)OC(=O)CC[C@@H]12 | 106%
36 | CCOC(=O)N[C@H]1CCc2c(Br)c(OC)c(OC)c(OC)c2-c2ccc(SC)c(=O)cc21 | -14.7% (active)
37 | Cc1ccc(P(=O)(O)O)cc1 | 88.3%
38 | N#C[Se]CCN1C(=O)c2ccccc2C1=O | 20.4%
39 | Cc1sc2c(c1C)C(c1ccc(Cl)cc1)=N[C@@H](CC(=O)OC(C)(C)C)c1nnc(C)n1-2 | -10.8% (active)
40 | COc1cc([C@@H]2c3cc4c(cc3[C@H](OC(C)=O)[C@H]3COC(=O)[C@H]23)OCO4)cc(OC)c1OC | 44.6%
